Reference: PubChem BioAssay (NCATS)
Unmarked numbers belong to inactive results. Records with an inconclusive call do not appear. Calls of active or inactive are those of the source. Unless noted, calls come from the whole dose curve; as a rule, active = well fitted curve in either direction with a large enough effect (not every such curve was filed as active); inconclusive = small, poorly fitted or top-dose-only effect, or another doubt; inactive = flat fitted curve, though single readings scatter.

What was measured:
[1] = target: Lysosomal acid glucosylceramidase (Homo sapiens) (UniProt P04062); assay: Glucocerebrosidase-p2 (AID 348; in the data active = potency below about 10 µM; note: potency is the fitted concentration of half-maximal effect); conditions: purified GBA, blue fluorogenic substrate, 40 min
Sequence of Lysosomal acid glucosylceramidase (Homo sapiens) (P04062 whole entry, looked up): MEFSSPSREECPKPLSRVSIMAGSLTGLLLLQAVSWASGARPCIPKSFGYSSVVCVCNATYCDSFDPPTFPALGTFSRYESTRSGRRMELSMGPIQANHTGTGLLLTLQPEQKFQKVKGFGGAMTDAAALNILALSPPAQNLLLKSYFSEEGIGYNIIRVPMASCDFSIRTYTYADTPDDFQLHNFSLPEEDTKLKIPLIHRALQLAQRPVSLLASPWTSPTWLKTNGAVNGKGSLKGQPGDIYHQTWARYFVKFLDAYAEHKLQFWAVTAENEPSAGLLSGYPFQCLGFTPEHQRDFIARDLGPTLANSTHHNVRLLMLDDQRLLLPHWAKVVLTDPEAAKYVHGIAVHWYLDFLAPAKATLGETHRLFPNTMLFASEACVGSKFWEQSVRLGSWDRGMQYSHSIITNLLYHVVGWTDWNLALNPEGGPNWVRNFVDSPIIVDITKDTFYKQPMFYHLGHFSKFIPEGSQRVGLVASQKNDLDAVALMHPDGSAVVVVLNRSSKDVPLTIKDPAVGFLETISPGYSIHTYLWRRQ
How it was run: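 Normal human glucocerebrosidase (0.2 nM) with blue fluorogenic substrate (80 uM final) in citrate/phosphate pH 5.9 with 10mM sodium taurocholate, 0.01% tween-20; 40 min RT, NaOH/glycine stop; fluorescence Ex 365/Em 440; AC50 from a titration from 0.6 nM upwards.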

[2] = AP1 Signaling Pathway (AID 357); conditions: ME-180 AP-1-bla reporter, EGF-induced, beta-lactamase ratio, 5 h; at 7.69 µM (top of the series) unless noted; note: % is set by controls: 0 for no effect and ±100 for the full control effect
How it was run: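 AP-1-bla ME-180 cells with beta-lactamase reporter under AP-1 response element, stimulated with EC50 EGF; compounds titrated, 5 hours at 37 degrees Celsius. CCF4 read at 460/530 nm ratio; positive and negative modulators judged by AC50.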

[3] = target: Cytochrome P450 1A2 (Homo sapiens) (UniProt P05177); assay: p450-cyp1a2 (AID 410; calls by dose curve; note: potency is the fitted concentration of half-maximal effect;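 for activity change, negative = inhibition: -100% = full effect of reference inhibitor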); conditions: recombinant CYP1A2, luciferin-ME demethylation, luminescence; series mostly up to 57 µM
Sequence of Cytochrome P450 1A2 (Homo sapiens) (P05177 whole entry, looked up): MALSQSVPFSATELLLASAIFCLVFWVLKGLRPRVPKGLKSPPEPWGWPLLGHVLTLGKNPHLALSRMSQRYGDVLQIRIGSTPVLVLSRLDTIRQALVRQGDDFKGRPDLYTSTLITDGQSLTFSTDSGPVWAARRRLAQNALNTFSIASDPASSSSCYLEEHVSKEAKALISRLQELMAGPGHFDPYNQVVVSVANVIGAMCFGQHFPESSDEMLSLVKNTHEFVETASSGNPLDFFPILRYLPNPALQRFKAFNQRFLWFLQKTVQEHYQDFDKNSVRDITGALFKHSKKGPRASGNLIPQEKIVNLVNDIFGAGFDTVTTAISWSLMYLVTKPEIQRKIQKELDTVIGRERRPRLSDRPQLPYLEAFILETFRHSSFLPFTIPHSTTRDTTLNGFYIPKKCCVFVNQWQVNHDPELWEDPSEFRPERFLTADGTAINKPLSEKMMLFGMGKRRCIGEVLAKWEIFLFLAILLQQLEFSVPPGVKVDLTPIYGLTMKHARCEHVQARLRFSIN
How it was run: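 Luminescent demethylation readout: Luciferin-ME (100uM, equal to Km) turned over by 20nM CYP1A2 for 60 min at room temperature after NADPH regeneration addition, following 10 min compound preincubation. Normalization used 57 uM furafylline as full inhibition.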

[4] = NFAT Signaling Pathway (AID 444); conditions: Jurkat NFAT-bla M1, carbachol, beta-lactamase ratio, 5 h; at 7.69 µM (top of the series) unless noted;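 note: carbachol stimulus at about its EC50 of 1 µM final; % is set by controls: 0 for no effect and ±100 for the full control effect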
How it was run: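 Jurkat cells carrying an NFAT-driven β-lactamase reporter and co-transfected muscarinic M1 receptor were treated with compound plus carbachol (1 uM final, an EC50 level) for 5 h at 37 °C. CCF4 loading followed for 1 h at RT; 460/530 nm ratio gave %activity.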

[5] = Stat Signaling Pathway (AID 446); conditions: ME-180 (cervical carcinoma) SIE beta-lactamase reporter, IL-6 stimulated, 5 h; at 7.69 µM (top of the series) unless noted;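 note: ME-180 cervical cancer cells given 40 pM IL-6 alongside compound; SIE-controlled beta-lactamase reporter measured as 460/530 nm FRET emission ratio; % is set by controls: 0 for no effect and ±100 for the full control effect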
How it was run: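 Normalization used AC90 stimulation (300 pM IL-6) and AC90 inhibition (125 nM pan-JAK inhibitor at 40 pM IL-6). The underlying signal is SIE-driven beta-lactamase in ME-180 cells after 5 h IL-6 exposure with compound.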

[6] = target: Glucocorticoid receptor (Homo sapiens) (UniProt P04150); assay: GR-EFC Redistribution (AID 451; calls by dose curve; note: potency is the fitted concentration of half-maximal effect); conditions: CHO-K1 GR-EFC translocation, beta-gal luminescence, 2 h
Sequence of Glucocorticoid receptor (Homo sapiens) (P04150 whole entry, looked up, the tested form may be a part): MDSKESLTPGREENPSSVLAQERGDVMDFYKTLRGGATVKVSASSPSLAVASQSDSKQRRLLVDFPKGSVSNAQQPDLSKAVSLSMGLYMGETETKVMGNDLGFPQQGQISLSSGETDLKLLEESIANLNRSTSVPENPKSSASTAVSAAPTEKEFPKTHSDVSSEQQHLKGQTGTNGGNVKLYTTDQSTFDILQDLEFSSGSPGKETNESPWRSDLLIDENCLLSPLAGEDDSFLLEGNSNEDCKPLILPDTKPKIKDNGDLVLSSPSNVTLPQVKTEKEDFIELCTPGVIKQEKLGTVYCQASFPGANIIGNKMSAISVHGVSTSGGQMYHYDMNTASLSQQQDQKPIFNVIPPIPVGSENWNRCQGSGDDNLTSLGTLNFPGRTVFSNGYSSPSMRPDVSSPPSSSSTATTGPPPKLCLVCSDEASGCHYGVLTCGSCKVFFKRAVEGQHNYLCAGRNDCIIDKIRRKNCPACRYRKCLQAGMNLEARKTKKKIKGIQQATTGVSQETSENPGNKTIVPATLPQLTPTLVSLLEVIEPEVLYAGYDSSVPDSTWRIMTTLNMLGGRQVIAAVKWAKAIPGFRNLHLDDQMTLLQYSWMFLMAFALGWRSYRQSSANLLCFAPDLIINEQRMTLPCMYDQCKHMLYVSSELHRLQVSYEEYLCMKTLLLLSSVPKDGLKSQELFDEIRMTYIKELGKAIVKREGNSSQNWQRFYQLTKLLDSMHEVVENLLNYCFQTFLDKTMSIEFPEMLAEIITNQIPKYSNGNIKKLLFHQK
How it was run: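 CHO-K1 cells stably expressing nuclear-localized β-gal enzyme acceptor and GR fused C-terminally to the enzyme donor fragment; ligand-driven nuclear translocation restores β-gal by complementation. Compounds titrated up to 46 uM final, 2 h at 37 °C; luminescence read.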

[7] = target: Mitogen-activated protein kinase 10 (Mus musculus) (UniProt Q61831); assay: JNK3 AlphaScreen Assay (AID 530); conditions: JNK3 lysate, c-Jun phosphorylation; series mostly up to 57.1 µM;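 note: kinase came from lysate of stimulated human HepG2 cells; signal reports phosphorylation of biotinylated GST-cJun 1-79 at Ser73 with 10 µM ATP; % is set by controls: 0 for no effect and ±100 for the full control effect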
How it was run: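 Phosphorylation of biotinylated GST-cJun(1-79) at Ser73 is measured by AlphaScreen proximity luminescence. Enzyme is JNK3 in HepG2 lysates activated with interleukin-1beta and tumor necrosis factor alpha; ATP is 10 uM final.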

[8] = target: 3',5'-cyclic-AMP phosphodiesterase 4B (Homo sapiens) (UniProt Q07343); assay: qHTS Assay for Inhibitors of PDE-IV (AID 607; active = well fitted activation curve with a large enough effect in the main read-out, with a control signal flat, not every such curve was filed as active; note: % of control where 0% means no effect); conditions: HEK293 ACTOne CNG channel cells, membrane potential fluorescence; series mostly up to 22.9 µM
Sequence of 3',5'-cyclic-AMP phosphodiesterase 4B (Homo sapiens) (Q07343 whole entry, looked up): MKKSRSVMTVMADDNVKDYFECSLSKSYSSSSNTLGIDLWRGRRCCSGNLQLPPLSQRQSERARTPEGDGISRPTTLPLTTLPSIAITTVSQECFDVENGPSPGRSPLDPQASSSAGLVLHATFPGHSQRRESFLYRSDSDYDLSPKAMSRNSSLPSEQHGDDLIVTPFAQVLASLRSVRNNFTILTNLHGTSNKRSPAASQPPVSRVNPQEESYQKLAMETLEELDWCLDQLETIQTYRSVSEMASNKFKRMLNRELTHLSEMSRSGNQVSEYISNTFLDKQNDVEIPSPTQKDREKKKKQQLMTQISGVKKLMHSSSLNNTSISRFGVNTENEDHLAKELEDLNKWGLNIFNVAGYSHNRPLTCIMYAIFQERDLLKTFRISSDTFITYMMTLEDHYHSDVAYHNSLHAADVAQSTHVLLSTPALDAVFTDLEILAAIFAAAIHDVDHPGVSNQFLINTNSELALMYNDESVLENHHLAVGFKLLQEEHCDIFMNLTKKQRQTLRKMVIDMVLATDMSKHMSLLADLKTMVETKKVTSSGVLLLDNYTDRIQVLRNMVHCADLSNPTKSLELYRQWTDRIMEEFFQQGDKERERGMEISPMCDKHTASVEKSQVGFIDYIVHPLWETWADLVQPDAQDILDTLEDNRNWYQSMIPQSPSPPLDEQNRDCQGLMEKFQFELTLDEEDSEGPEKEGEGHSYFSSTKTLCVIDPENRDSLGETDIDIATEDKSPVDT
How it was run: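 HEK293 ACTOne cells with CNG channel (1000/well), endogenous PDE4; membrane potential dye, compounds up to 22.9 uM final. Fluorescence Ex 535/Em 590; RO 20-1724 (100 uM final) as reference.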

[9] = target: Cytochrome P450 2C9 (Homo sapiens) (UniProt P11712); assay: qHTS Assay for Inhibitors and Substrates of Cytochrome P450 2C9 (AID 883; active = well fitted curve in the direction sought with a large enough effect; an effect the other way counts as inactive or inconclusive; note: nearly all actives have a fitted effect of over 60% in size; note: potency is the fitted concentration of half-maximal effect); conditions: recombinant CYP2C9, luciferin-H luminescence, 60 min; series mostly up to 57.1 µM
Sequence of Cytochrome P450 2C9 (Homo sapiens) (P11712 whole entry, looked up): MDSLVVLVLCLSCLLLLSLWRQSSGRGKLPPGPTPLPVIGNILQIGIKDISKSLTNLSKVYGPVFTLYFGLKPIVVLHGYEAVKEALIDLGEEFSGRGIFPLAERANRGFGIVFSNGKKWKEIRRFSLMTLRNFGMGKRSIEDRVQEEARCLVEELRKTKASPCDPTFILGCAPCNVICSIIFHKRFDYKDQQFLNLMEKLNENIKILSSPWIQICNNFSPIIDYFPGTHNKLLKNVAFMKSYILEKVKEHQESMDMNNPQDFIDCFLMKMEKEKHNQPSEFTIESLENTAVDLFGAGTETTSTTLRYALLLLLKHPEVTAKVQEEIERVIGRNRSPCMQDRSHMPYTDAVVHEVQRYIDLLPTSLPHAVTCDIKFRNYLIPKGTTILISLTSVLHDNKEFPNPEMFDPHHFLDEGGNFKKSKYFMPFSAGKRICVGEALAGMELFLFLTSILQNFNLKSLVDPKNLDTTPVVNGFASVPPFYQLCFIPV
How it was run: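 A luminogenic readout tracked human CYP2C9 (10nM) converting deoxyluciferin (100uM, at KM) in 25mM KPO4 during 60 min at 37C with regenerated NADPH. Values normalized to 57uM sulphaphenazole as complete inhibition.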

[10] = target: Cytochrome P450 3A4 (Homo sapiens) (UniProt P08684); assay: qHTS Assay for Inhibitors and Substrates of Cytochrome P450 3A4 (AID 884; active = well fitted curve in the direction sought with a large enough effect; an effect the other way counts as inactive or inconclusive; note: nearly all actives have a fitted effect of over 50% in size; note: potency is the fitted concentration of half-maximal effect); conditions: recombinant CYP3A4, Luciferin-PPXE luminescence; series mostly up to 57.1 µM
Sequence of Cytochrome P450 3A4 (Homo sapiens) (P08684 whole entry, looked up): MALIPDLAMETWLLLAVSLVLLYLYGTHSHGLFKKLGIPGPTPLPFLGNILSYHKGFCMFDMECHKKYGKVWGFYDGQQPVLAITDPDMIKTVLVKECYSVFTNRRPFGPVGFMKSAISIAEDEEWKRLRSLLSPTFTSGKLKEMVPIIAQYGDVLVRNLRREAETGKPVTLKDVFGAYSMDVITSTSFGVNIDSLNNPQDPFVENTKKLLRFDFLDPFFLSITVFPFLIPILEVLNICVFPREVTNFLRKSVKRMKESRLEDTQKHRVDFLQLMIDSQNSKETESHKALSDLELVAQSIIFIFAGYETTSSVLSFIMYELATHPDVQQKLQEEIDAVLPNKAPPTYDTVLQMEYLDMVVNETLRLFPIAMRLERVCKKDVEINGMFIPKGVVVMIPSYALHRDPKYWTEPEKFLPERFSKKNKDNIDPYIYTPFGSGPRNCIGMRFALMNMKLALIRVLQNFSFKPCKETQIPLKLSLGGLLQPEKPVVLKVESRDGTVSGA
How it was run: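 Luminescent readout of luciferin produced by CYP3A4 (20 nM) dealkylation of Luciferin-PPXE, 25 uM (its KM). NADPH-driven reaction ran 60 min at RT after 10 min compound preincubation; data scaled to 57 uM ketoconazole as 100% inhibition.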

[11] = target: Cytochrome P450 2D6 (Homo sapiens) (UniProt P10635); assay: qHTS Assay for Inhibitors and Substrates of Cytochrome P450 2D6 (AID 891; active = well fitted curve in the direction sought with a large enough effect; an effect the other way counts as inactive or inconclusive;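 note: luciferin methyl ether substrate demethylated by CYP2D6 with NADPH regeneration; % is set by controls: 0 for no effect and ±100 for the full control effect; nearly all actives have a fitted effect of over 60% in size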); conditions: recombinant CYP2D6, luciferin-ME EGE luminescence; series mostly up to 57.1 µM
Sequence of Cytochrome P450 2D6 (Homo sapiens) (P10635 whole entry, looked up): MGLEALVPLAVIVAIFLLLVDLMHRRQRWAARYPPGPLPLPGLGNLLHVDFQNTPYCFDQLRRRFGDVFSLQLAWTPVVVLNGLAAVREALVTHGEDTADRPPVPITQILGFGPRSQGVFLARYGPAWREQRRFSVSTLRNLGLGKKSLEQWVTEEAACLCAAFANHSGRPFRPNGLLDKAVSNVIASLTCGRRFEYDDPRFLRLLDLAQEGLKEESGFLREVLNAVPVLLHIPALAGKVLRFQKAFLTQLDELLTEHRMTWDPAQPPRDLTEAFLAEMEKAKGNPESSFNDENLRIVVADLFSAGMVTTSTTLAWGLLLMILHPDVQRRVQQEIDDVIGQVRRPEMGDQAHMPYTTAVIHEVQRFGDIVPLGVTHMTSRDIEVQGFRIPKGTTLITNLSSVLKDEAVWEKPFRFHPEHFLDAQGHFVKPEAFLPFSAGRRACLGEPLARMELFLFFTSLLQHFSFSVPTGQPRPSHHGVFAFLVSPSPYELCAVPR
How it was run: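 Luminescent read-out of luciferin formed by 5 nM human CYP2D6 demethylating 30 uM Luciferin-ME EGE (Km level) over 60 min at room temperature after NADPH regeneration addition. Data normalized to full inhibition by 1.43 uM quinidine.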

[12] = target: Cytochrome P450 2C19 (Homo sapiens) (UniProt P33261); assay: qHTS Assay for Inhibitors and Substrates of Cytochrome P450 2C19 (AID 899; active = well fitted curve in the direction sought with a large enough effect; an effect the other way counts as inactive or inconclusive; note: nearly all actives have a fitted effect of over 60% in size; note: potency is the fitted concentration of half-maximal effect); conditions: recombinant CYP2C19, luciferin-H EGE luminescence; series mostly up to 57.1 µM
Sequence of Cytochrome P450 2C19 (Homo sapiens) (P33261 whole entry, looked up): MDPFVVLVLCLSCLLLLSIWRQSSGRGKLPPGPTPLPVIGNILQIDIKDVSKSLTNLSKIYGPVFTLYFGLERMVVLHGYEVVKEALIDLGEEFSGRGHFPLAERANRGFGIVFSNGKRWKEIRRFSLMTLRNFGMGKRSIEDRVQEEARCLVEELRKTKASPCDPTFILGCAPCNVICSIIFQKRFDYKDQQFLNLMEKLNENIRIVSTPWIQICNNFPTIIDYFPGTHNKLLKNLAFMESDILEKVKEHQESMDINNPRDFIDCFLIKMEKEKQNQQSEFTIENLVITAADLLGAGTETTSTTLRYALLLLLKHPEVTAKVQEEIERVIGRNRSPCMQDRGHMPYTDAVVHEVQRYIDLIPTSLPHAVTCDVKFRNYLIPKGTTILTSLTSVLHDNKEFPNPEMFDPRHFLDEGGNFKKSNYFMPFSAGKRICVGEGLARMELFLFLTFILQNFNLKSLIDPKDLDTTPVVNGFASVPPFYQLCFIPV
How it was run: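 NADPH-dependent conversion of Luciferin-H EGE (10uM, at KM) by 5nM enzyme in 50mM KPO4, 60 min at 37C following 10 min compound preincubation. Stopped with luciferin detection buffer; luminescence read after 20 min.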

[13] = Primary qHTS for small molecule stabilizers of the endoplasmic reticulum resident proteome: Secreted ER Calcium Modulated Protein (SERCaMP) assay (AID 1508630; active = well fitted curve in the direction sought with a large enough effect; an effect the other way counts as inactive or inconclusive; note: % is set by controls: 0 for no effect and ±100 for the full control effect); conditions: SH-SY5Y GLuc-SERCaMP (Gaussia luciferase released on ER calcium loss) secretion, thapsigargin, luminescence; series mostly up to 38.4 µM
How it was run: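 The SH-SY5Y reporter protocol was run at 3 concentrations up to 38.3 uM (primary) or 11 concentrations (follow-up): 16 h compound, 100 nM thapsigargin for 4 h, then extracellular luciferase luminescence.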

[14] = Confirmation and Secondary Assay for Modulators of Hemoglobin Beta Chain Splicing at IVS2 654 locus (AID 910; active = well fitted curve in the direction sought with a large enough effect; an effect the other way counts as inactive or inconclusive;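 note: per-well total GFP intensity by laser scanning cytometry after 2-day treatment; % of control where 0% means no effect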); conditions: HeLa EGFP-654 splicing reporter, GFP fluorescence, 48 h; series mostly up to 38.3 µM
How it was run: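 HeLa cells stably carrying EGFP interrupted by mutant beta-globin IVS2-654 intron (CMV-driven) were treated with compound for 2 days at 37C; corrected splicing was scored as total peak GFP intensity per well (488 nm excitation, 500-520 nm emission).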

[15] = Confirmation and Secondary Assay for Modulators of Hemoglobin Beta Chain Splicing at IVS2 705 locus (AID 930; active = well fitted curve in the direction sought with a large enough effect; an effect the other way counts as inactive or inconclusive;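 note: HeLa cells stably expressing the EGFP-705 splicing reporter; GFP fluorescence per well restored by corrected splicing of the IVS2-705 intron in EGFP; % of control where 0% means no effect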); conditions: HeLa EGFP-705 splicing reporter, GFP fluorescence, 48 h; series mostly up to 38.3 µM
How it was run: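 Stable HeLa line with EGFP disrupted by mutant beta-globin intron 2 (705). Overnight attachment, then 2 days of compound at 37C, 5% CO2. Signal: peak GFP intensity summed over objects 5-250 µm.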

[16] = target: Ubiquitin carboxyl-terminal hydrolase 1 (Homo sapiens) (UniProt O94782); assay: Inhibitors of USP1/UAF1: Pilot qHTS (AID 504865; active = well fitted curve in the direction sought with a large enough effect; an effect the other way counts as inactive or inconclusive;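 note: rhodamine fluorescence freed from ubiquitin-rhodamine substrate followed over time; top concentration of the series differs between compounds; % is set by controls: 0 for no effect and ±100 for the full control effect; nearly all actives have a fitted effect of over 35% in size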); conditions: purified USP1/UAF1, Ub-rhodamine cleavage fluorescence; series mostly up to 54.9 µM
How it was run: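 Enzyme-free wells gave the negative control, while test wells held 1nM USP1/UAF1 preincubated with compound for 15 min at room temperature. Ub-Rho at 150nM final started the reaction, and fluorescence at 480/540 nm was recorded kinetically.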

[17] = target: Glucocorticoid receptor (Homo sapiens) (UniProt P04150); assay: GR-GFP Redistribution (AID 450;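 active = compounds whose dose series gives a full or clear partial fitted curve of increased nuclear translocation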; note: potency is the fitted concentration of half-maximal effect); conditions: U2OS GR-GFP nuclear translocation, laser cytometry, 2 h
[18] = target: Cytochrome P450 3A4 (Homo sapiens) (UniProt P08684); assay: qHTS Assay for Activators of Cytochrome P450 3A4 (AID 885; active = well fitted curve in the direction sought with a large enough effect; an effect the other way counts as inactive or inconclusive; note: nearly all actives have a fitted effect of over 65% in size; note: potency is the fitted concentration of half-maximal effect); conditions: recombinant CYP3A4, Luciferin-PPXE luminescence, 60 min; series mostly up to 57.1 µM
How it was run: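 Human CYP3A4 dealkylates Luciferin-PPXE to luciferin, which luciferase detection converts to light. Substrate was at its KM (25uM), buffer 200mM KPO4, reaction 60 min at RT.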

Row | Compound | Potency [1] [µM] | activity change, negative = inhibition [2] [%] | Potency [3] | activity change, negative = inhibition [4] [%] | activity, negative = inhibition [5] [%] | Potency [6] [µM] | Potency [7] | Potency [8] | Potency [9] | Potency [10] | Potency [11] | Potency [12] | outcome [13] | Potency [14] | outcome [15] | Potency [16] | Potency [17] [µM] | Potency [18]
1 | Cc1noc(C)c1C(=O)N1CCC[C@@]2(CCN(Cc3ccc(C#N)cc3)C2)C1 | > 11.4 | -6.54 | inactive | 17.1 | 6.11 | > 46 | inactive | inactive | inactive | inactive | inactive | inactive | inactive |  |  |  |  | 
2 | O=C(c1csnn1)N1CCC2(CCN(Cc3nccs3)CC2)CC1 | > 11.4 | -7.97 | inactive | -13.7 | -2.3 | > 46 | inactive | inactive |  |  |  |  | inactive |  |  |  |  | 
3 | COC(=O)N1CCC2(CC1)CN(C(=O)Nc1cccc(F)c1)C2 | > 11.4 | -2.84 | inactive | 0.322 | -2.22 | > 46 | inactive | inactive |  |  |  |  | inactive |  |  |  |  | 
4 | COc1ccc(NC(=O)N2CC3(CCN(C(=O)c4cnccn4)CC3)C2)cc1 | > 11.4 | 0.0652 | inactive | 15.4 | 4.6 | > 46 | inactive | inactive |  |  |  |  | inactive |  |  |  |  | 
5 | CC(=O)NCCNc1ncnc2ccc(-c3ccc(C(=O)N(C)C)cc3)cc12 | > 11.4 | -14.6 | 25.1 µM (active) | -1.21 | -0.482 | > 46 | inactive | inactive |  |  |  |  | inactive | inactive | inactive | inactive |  | 
6 | CS(=O)(=O)N1CCC2(CCN(Cc3nccs3)CC2)CC1 | > 11.4 | 3.17 | inactive | 9.85 | -5.91 | > 46 | inactive | inactive |  |  |  |  | inactive |  |  |  |  | 
7 | CC(=O)N1CCC2(CC1)CCN(c1cccc(-c3ccccc3)c1)CC2 | > 11.4 | -13.2 | 3.98 µM (active) | 16.7 | 18.6 | > 46 | inactive | inactive |  |  |  |  | inactive |  |  |  |  | 
8 | COc1cccc(Cn2c(=O)c(-c3ccccc3)nc3cnc(N(C)C)nc32)c1 | > 11.4 | 8.64 | 10 µM (active) | -16.4 | 11.4 | > 46 |  |  |  | 6.31 µM (active) |  |  | inactive |  |  |  | > 9.22 | inactive
9 | COCC(=O)N1CCC2(CC1)CN(C(=O)Nc1ccccc1)C2 | > 11.4 | 7.47 | 12.6 µM (active) | 18.9 | -7.39 | > 46 | inactive | inactive | 1.58 µM (active) |  |  | 5.01 µM (active) | inactive |  |  |  |  | 
10 | CS(=O)(=O)N1CCC[C@@]2(CCN(c3ncccn3)C2)C1 | > 11.4 | -9.3 | inactive | 16.2 | -19.8 | > 46 | inactive | inactive |  |  |  |  | inactive |  |  |  |  | 
11 | Cn1cccc1C(=O)N1CCC2(CCCN(c3ncccn3)C2)CC1 | > 11.4 | 7.97 | inactive | 2.93 | -5.18 | > 46 | inactive | inactive | inactive |  | inactive | inactive | inactive |  |  |  |  | 
12 | COCC(=O)N1CCC2(CCCN(C(=O)Nc3ccccc3)C2)CC1 | > 11.4 | -1.58 | inactive | 13.8 | 3.14 | > 46 | inactive | inactive |  |  |  |  | inactive |  |  |  |  | 
13 | COc1ccc(C(=O)N2CCC3(CCCN(C)C3)CC2)cc1 | > 11.4 | 2.83 | inactive | 0.644 | -7.5 | > 46 | inactive | inactive |  |  |  |  | inactive |  |  |  |  | 
14 | O=S(=O)(c1ccccc1)N1CCC2(CC1)CN(Cc1nccs1)C2 | > 11.4 | 11.1 | inactive | -29.2 | 9.77 | > 46 | inactive | inactive |  |  |  |  | inactive |  |  |  |  | 
15 | COc1ccc(NC(=O)N2CCC3(CC2)CCN(C(=O)c2cccn2C)CC3)cc1 | > 11.4 | -7.7 | inactive | -0.784 | 2.55 | > 46 | inactive | inactive |  | inactive |  |  | inactive |  |  |  |  | 
16 | O=C(Oc1ccccc1)N1CCC2(CC1)CN(c1ncccn1)C2 | > 11.4 | -11.2 | 25.1 µM (active) | -7.82 | -0.184 | > 46 | inactive | inactive |  | inactive |  |  | inactive |  |  |  |  | 15.8 µM (active)
